Source: PubChem
A selection: hits, their analogues and other compounds. The true share with any hit is near 7.3%.
HCMV inh = inhibitors of human cytomegalovirus | HFF cells, HCMV-luciferase reporter, 72 h; hits give low values | activity change, negative = inhibition, % at 57.5 µM | 410,000 tested, 4.5% active | AID 1259415; in the data active = activity change below about -60%; inconclusive = no clear call, values can overlap the other calls; inactive = above about -39%
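After 16 h attachment at 37C, HFF cells received test compound and HCMV-luciferase (1 PFU/cell); reporter luminescence read 72 h later, data normalized against buffer-only and known inhibitor Salinomycin.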
HCV inh = inhibitors of hepatitis C virus infection | Huh7.5.1 HCVcc-Cre infection, luciferase reporter, 44 h | Potency, µM (series often up to 41.8 µM), hits mostly inhibitors | 340,000 tested, 3.4% active; active = well fitted inhibition curve with a large enough effect; inconclusive = small, poorly fitted or top-dose-only effect, or another doubt; inactive = no such curve, though single readings can be large or run the other way
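A cell-based infection assay in which seeded cells (1,000 per well) receive test compound after 4 h, are inoculated with HCVcc-Cre at approximately 0.5 moi, and are incubated 44 h before luminescence detection.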
Vaccinia mCherry = vaccinia inhibition (mCherry reporter) | Potency, µM (titrated, usually from 36.5 µM), usual class: inhibitors | Vaccinia virus mCherry reporter infection, fluorescence | 310,000 tested, 0.63% active; calls by dose curve; tested in A549 cells; note: nearly all actives have a fitted effect of over 35% in size
VACV Venus inh = inhibitors of vaccinia virus (Venus reporter); AID 720580; Potency, µM (series often up to 36.5 µM), most hits filed as inhibitors; Vaccinia virus Venus reporter expression, fluorescence; 330,000 tested, 0.46% active; calls by dose curve; tested in A549 cells; note: nearly all actives have a fitted effect of over 30% in size
FMDV antiviral = antivirals against foot and mouth disease virus; AID 1159524; FMDV antiviral cell-based qHTS; Potency, µM (doses to about 57.9 µM), actives largely listed as inhibitors; 410,000 tested, 1.2% active; calls by dose curve; tested in HEK293T cells; note: read-out not given here; nearly all actives have a fitted effect of over 45% in size
Large screens that a line does not name were inactive.

COc1ccccc1C1NC(=O)c2n[nH]c(-c3cccs3)c21 (configuration not stated)	FMDV antiviral inconclusive (no result: HCV inh)
Cc1cccc(OCc2ccc(-c3nc(C#N)c(NCCN(C)C)o3)o2)c1	none (no result: HCV inh)
O=C(/C=C\c1ccc2c(c1)OCO2)NC1CC(=O)N(c2ccc(F)cc2)C1 (configuration not stated)	none (no result: HCV inh)
Cc1[nH]c2ccccc2c1/C=C/c1c[nH]c2ccccc12	none (no result: HCMV inh, HCV inh, FMDV antiviral)
Cc1ccccc1CCNC(=O)c1ccc(Cl)c(S(=O)(=O)N2CC(C)OC(C)C2)c1 (configuration not stated)	HCMV inh -88.4, HCV inh 7.94µM, VACV Venus inh inconclusive, FMDV antiviral 17.8µM
Cc1ccccc1NC(=O)CSc1nc2ccccc2c2nc(CCn3c(C)nc4ccccc43)nn12	Vaccinia mCherry inconclusive, VACV Venus inh inconclusive, FMDV antiviral inconclusive (no result: HCV inh)
CN(C)CCn1cnc2c(c1=N)C(c1ccccc1)c1ccc3ccccc3c1O2 (configuration not stated)	HCMV inh -98, HCV inh 13µM (no result: Vaccinia mCherry, VACV Venus inh)
O=C(O)c1ccc(N/N=C/c2ccc(OC(=O)c3ccccc3Cl)cc2)cc1	HCMV inh -67.6, FMDV antiviral 12.6µM
Nc1cccc(B(O)O)c1	none (no result: HCMV inh, HCV inh, FMDV antiviral)
CN1c2cc(Cl)ccc2-c2nc(SCC(=O)Nc3ccc(F)cc3F)ncc2S1(=O)=O	HCMV inh -63, Vaccinia mCherry inconclusive, FMDV antiviral inconclusive (no result: HCV inh)
O=C(Nc1ccc2nc(SCC(=O)N3CCOCC3)sc2c1)c1cccc(Br)c1	FMDV antiviral 25µM (no result: HCV inh)
CCC[C@H]1[C@@H](NS(=O)(=O)c2ccc(OC)cc2)CC[C@@]23CCCN2C(=O)CCC[C@@H]13	none (no result: HCV inh, Vaccinia mCherry, VACV Venus inh, FMDV antiviral)
O=C(CCS(=O)(=O)c1ccccc1)Nc1nnc(-c2ccco2)o1	Vaccinia mCherry 11µM, VACV Venus inh inconclusive
Cc1cc(C)c(C(=O)/C=C/c2ccc3c(c2)OCO3)c(=O)[nH]1	HCMV inh -101, HCV inh inconclusive
COc1ccc(Cn2c(SCc3ccc(C(=O)NCc4cccs4)cc3)nc3ccncc32)cc1	HCMV inh inconclusive (no result: HCV inh)
CCN1CCc2nc(N)oc2CC1	HCMV inh -70
NC(=O)CC(NC(=O)Cc1cccc2ccccc12)c1ccc(NCCOc2ccccc2)c([N+](=O)[O-])c1 (configuration not stated)	HCMV inh -68, VACV Venus inh inconclusive
CN(C)S(=O)(=O)c1cccc(NC(=O)CCCSc2ccccc2)c1	HCV inh 11µM
COc1ccc(-c2ccc3c(n2)CCCN3S(=O)(=O)c2ccc(C#N)cc2)cc1	none (no result: HCV inh, Vaccinia mCherry, VACV Venus inh, FMDV antiviral)
CCN(Cc1ccc2c(c1)OCO2)C(=O)/C=C/c1cccc(Br)c1	none
Cc1cc2nc3c(=O)[nH]c(=O)nc-3n(C)c2cc1C=O	FMDV antiviral 16µM (no result: HCMV inh, HCV inh, Vaccinia mCherry, VACV Venus inh)
Cc1ccc(-c2cn(CCC(=O)O)c(=O)cn2)cc1	none (no result: HCV inh, Vaccinia mCherry, VACV Venus inh, FMDV antiviral)
CCN(Cc1ccccc1)C(=O)CN1C(=O)COc2ccc(S(=O)(=O)N3CCOCC3)cc21	none (no result: HCV inh)
c1ccc(CNc2ncnc3c2ncn3Cc2ccccc2)cc1	none (no result: HCMV inh, HCV inh, FMDV antiviral)
O=C(c1ccccc1)C1C(c2ccccc2)C1[N+](=O)[O-] (configuration not stated)	none
N#Cc1ccc(NS(=O)(=O)c2ccc(-c3cnc(C4CC4)o3)cc2)cc1	none (no result: HCV inh)
O=C(COc1ccc2ccc(=O)oc2c1)NC1CCCC1	HCMV inh -62 (no result: Vaccinia mCherry, VACV Venus inh)
Cc1ccc(Cl)cc1-n1ncc2c(Nc3ccc4c(c3)OCCO4)ncnc21	HCMV inh -88.4, FMDV antiviral inconclusive (no result: HCV inh)
COc1ccccc1-c1nnc2sc(-c3ccc(N(C)C)cc3)nn12	HCMV inh -93, HCV inh inconclusive, Vaccinia mCherry inconclusive, VACV Venus inh inconclusive
COc1cccc2cc(C(=O)C3=C(O)C(=O)N(c4cc(C)on4)C3c3cccs3)oc12 (configuration not stated)	HCMV inh -69.9 (no result: Vaccinia mCherry, VACV Venus inh)
CN1CCN(c2ccc(-c3cccc(NC(=O)COc4ccc(Cl)cc4Cl)c3)nn2)CC1	HCV inh 11µM, FMDV antiviral inconclusive
Cc1ccn2c(=O)c(C(=O)NCCc3ccc(S(N)(=O)=O)cc3)c(O)nc2c1	none (no result: HCV inh)
CCc1ccc(/C=C/c2c[nH]c3ccccc23)[n+](CC)c1	HCMV inh -97, HCV inh inconclusive, FMDV antiviral inconclusive
